Reference: PubChem BioAssay (NCI)
Compounds without any hit were thinned out: in the full panel of roughly 83,000, 20% have a hit.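 Negative percent growth values reflect cell death: -40 means 40% of the cells present at the start died, and -100 means all died.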 Values without a mark were called inactive. Active and inactive are the calls of the source. How the source made its calls: active means growth percent below 10; inactive means the rest.

System: HL-60(TB) leukemia
Test: NCI-60 one-dose screen, 48 h (100 = growth as untreated, 0 = no growth, -100 = all killed)
Conditions: 10 µM unless noted

SMILES: Nc1nc2c(c3ncccc13)C(c1ccccc1)Cc1ncccc1-2 (centres undefined)
- growth: 65.9%

SMILES: CCOC(=O)C1=NN(c2ccccc2)C(=O)/C1=C\N1C(=O)/C(=C/c2cccc(O)c2)SC1=S
- growth: 93.2%

SMILES: CC1(C)OB(O)c2cc(-c3nc4ccc5[nH]ncc5c4c4c3CCCC4)ccc21
- growth: 90.7%

SMILES: COc1ccc(/C=C/c2nc(N3CCOCC3)c3cc(F)c(F)cc3n2)cc1OC
- growth: -2.81% (active)

SMILES: CCOC(=O)/C(C#N)=C(/C)C1CC1
- growth: 110%

SMILES: O=C(C1=Cc2cc3ccccc3n2Cc2cnnn21)c1ccc(O)cc1
- growth: 41.7%

SMILES: COc1cc2cc(NCc3ccc(F)cc3)nc(C)c2cc1OC
- growth: 31.7%

SMILES: Cc1ccc(C(C)C)c(OCC(=O)O)c1
- growth: 117%

SMILES: CC(=O)N1CCN(c2ccc(OCC3CO[C@](Cn4ccnc4)(c4ccc(Cl)cc4Cl)O3)cc2)CC1 (some centres undefined)
- growth: 56.5%

SMILES: N=C(N)c1ccc(-c2ccc(-c3cncc4ccccc34)s2)s1
- growth: 13.6%

SMILES: O=C1NC(=O)c2cc([N+](=O)[O-])cc3cccc1c23
- growth: 135%

SMILES: COc1cc(-c2cc(/C=C/C(=O)c3ccc(Cl)c(Cl)c3)[nH]n2)cc(OC)c1OC
- growth: 87.3%

SMILES: COc1ccc(CCN2C(=O)/C(=C/c3ccc(C4Oc5ccccc5C5CC(c6ccccc6)=NN54)cc3)SC2=S)cc1 (centres undefined)
- growth: 97.7%

SMILES: Cc1cc2c(-c3nc4ccccc4[nH]3)c(O)c(O)cc2c(O)c1-c1c(C)cc2c(-c3nc4ccccc4[nH]3)c(O)c(O)cc2c1O
- growth: -11.2% (active)
